Test results taken from PubChem BioAssay (Tox21).
Values joined by “and” are separate entries in the source; they are usually repeats but may differ in a detail not shown here. Identical values can stand only once. A structure can be active in one record and inactive in another. Active and inactive are the calls of the source. Entries that show only a call come without a potency. Unless noted, the call rests on the fitted dose curve; in most records, active means well fitted curve in the direction sought with a large enough effect in the repeat runs; inconclusive means weak or mixed curves; inactive means no such curve, though single readings can be large; an effect the other way counts as inactive or inconclusive.

Assays:
[1] = qHTS assay to identify small molecule antagonists of the glucocorticoid receptor (GR) signaling pathway - cell viability counter screen (AID 720693); further: nearly all actives have a fitted effect of over 55% in size; further: potency means the concentration at half of the fitted maximal effect
[2] = qHTS assay for identifying genotoxic compounds that show differential cytotoxicity against isogenic chicken DT40 cell lines with known DNA damage response pathways - wild type cell line (AID 743012); further: nearly all actives have a fitted effect of over 60% in size; further: potency means the concentration at half of the fitted maximal effect
Summary of the method: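 Parental DNA repair-proficient DT40 cells, 300 per well, were pre-incubated ~0.5 h at 37 C/5% CO2, pin-dosed with compounds in DMSO, then incubated 40 h. Viability was read as CellTiter-Glo luminescence after 30 min at room temperature.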

[3] = qHTS assay for identifying genotoxic compounds that show differential cytotoxicity against isogenic chicken DT40 cell lines with known DNA damage response pathways - Rad54/Ku70 mutant cell line (AID 743015); further: nearly all actives have a fitted effect of over 60% in size
[4] = qHTS assay to identify small molecule antagonists of the androgen receptor (AR) signaling pathway - cell viability counter screen (AID 743033; further: nearly all actives have a fitted effect of over 45% in size; further: potency means the concentration at half of the fitted maximal effect)
[5] = biological target: Androgen receptor (Homo sapiens) (UniProt P10275); experiment: qHTS assay to identify small molecule antagonists of the androgen receptor (AR) signaling pathway (AID 743035; active means well fitted inhibition curve with a large enough effect in the signal ratio in the repeat runs, not every such curve was filed as active; inconclusive means weak or mixed curves, or effect the other way; inactive means no such curve, though single readings can be large or run the other way; the % refers to the signal ratio; further: potency means the concentration at half of the fitted maximal effect)
Sequence of Androgen receptor (Homo sapiens) (P10275 whole entry, looked up): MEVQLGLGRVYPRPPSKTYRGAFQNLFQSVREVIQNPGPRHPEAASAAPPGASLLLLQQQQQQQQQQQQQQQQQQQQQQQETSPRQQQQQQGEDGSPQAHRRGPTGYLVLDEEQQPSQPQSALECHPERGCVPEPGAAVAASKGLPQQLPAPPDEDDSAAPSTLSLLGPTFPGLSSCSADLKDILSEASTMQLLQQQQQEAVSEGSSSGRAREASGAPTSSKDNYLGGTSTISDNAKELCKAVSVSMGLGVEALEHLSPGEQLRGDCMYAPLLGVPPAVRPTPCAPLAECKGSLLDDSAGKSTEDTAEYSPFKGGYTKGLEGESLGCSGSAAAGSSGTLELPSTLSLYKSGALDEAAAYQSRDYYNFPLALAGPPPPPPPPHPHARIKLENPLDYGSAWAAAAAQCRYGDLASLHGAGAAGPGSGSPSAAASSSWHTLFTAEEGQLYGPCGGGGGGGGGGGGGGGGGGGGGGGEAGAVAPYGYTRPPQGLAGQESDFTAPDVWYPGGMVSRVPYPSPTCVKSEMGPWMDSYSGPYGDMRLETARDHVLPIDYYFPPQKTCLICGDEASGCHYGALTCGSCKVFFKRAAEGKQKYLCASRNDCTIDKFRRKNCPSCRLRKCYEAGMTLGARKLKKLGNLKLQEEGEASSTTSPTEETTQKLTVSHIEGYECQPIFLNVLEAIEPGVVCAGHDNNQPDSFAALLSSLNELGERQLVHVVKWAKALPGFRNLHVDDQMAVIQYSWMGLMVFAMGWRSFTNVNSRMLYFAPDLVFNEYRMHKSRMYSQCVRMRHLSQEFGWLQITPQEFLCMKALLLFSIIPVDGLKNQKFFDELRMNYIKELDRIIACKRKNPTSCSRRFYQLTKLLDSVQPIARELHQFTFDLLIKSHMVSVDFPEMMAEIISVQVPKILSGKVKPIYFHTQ
Summary of the method: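 HEK293 cells stably carrying a UAS-driven beta-lactamase reporter (AR-UAS-bla GripTite) were plated for 4 h at 37C, then given compound and the agonist R1881 and incubated 16 h. Reporter activity was read by LiveBLAzer B/G FRET fluorescence after 2 h at room temperature.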

[6] = biological target: Androgen receptor (Homo sapiens) (UniProt P10275); experiment: qHTS assay to identify small molecule agonists of the androgen receptor (AR) signaling pathway (AID 743036; active means well fitted activation curve with a large enough effect in the signal ratio in the repeat runs, with a control signal flat, not every such curve was filed as active; inconclusive means weak or mixed curves, or effect the other way; inactive means no such curve, though single readings can be large or run the other way; the % refers to the signal ratio)
Summary of the method: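 Beta-lactamase under UAS control, stably integrated in HEK293 GripTite cells, reports receptor activation. After 16 h compound treatment, cells received FRET substrate for 2 h at room temperature before fluorescence reading.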

[7] = biological target: Androgen receptor (Homo sapiens) (UniProt P10275); experiment: qHTS assay to identify small molecule agonists of the androgen receptor (AR) signaling pathway using the MDA cell line (AID 743040; further: nearly all actives have a fitted effect of over 20% in size)
Summary of the method: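 MDA-kb2 breast carcinoma cells carrying MMTV-luciferase (responsive to AR and GR), plated 5 h then treated 16 h with compounds at 37C, 0% CO2. Read-out was ONE-Glo luminescence after 30 min at room temperature.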

[8] = qHTS assay to identify small molecule antagonists of the androgen receptor (AR) signaling pathway using the MDA cell line - cell viability counter screen (AID 743041; further: nearly all actives have a fitted effect of over 45% in size; further: potency means the concentration at half of the fitted maximal effect)
Summary of the method: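 MDA-kb2 AR-luc cells (MMTV-luciferase, AR/GR responsive) treated with compounds plus R1881 agonist for 16 h at 37C. CellTiter-Fluor added at 15.5 h; fluorescence read after 30 min in the same wells.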

[9] = biological target: Androgen receptor (Homo sapiens) (UniProt P10275); experiment: qHTS assay to identify small molecule antagonists of the androgen receptor (AR) signaling pathway using the MDA cell line (AID 743042; further: nearly all actives have a fitted effect of over 55% in size; further: potency means the concentration at half of the fitted maximal effect)
Summary of the method: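 MDA-kb2 breast carcinoma cells carrying MMTV-luciferase (AR/GR responsive) were co-treated with compounds and the agonist R1881 for 16 h at 37C. Inhibition read as ONE-Glo luminescence; CellTiter-Fluor fluorescence measured in parallel for cytotoxicity.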

[10] = biological target: Estrogen receptor (Homo sapiens) (UniProt P03372); experiment: qHTS assay to identify small molecule antagonists of the estrogen receptor alpha (ER-alpha) signaling pathway (AID 743069; active means well fitted curve in the direction sought with a large enough effect in the signal ratio in the repeat runs, not every such curve was filed as active; inconclusive means weak or mixed curves, or effect the other way; inactive means no such curve, though single readings can be large or run the other way; the % refers to the signal ratio; further: potency means the concentration at half of the fitted maximal effect)
Sequence of Estrogen receptor (Homo sapiens) (P03372 whole entry, looked up): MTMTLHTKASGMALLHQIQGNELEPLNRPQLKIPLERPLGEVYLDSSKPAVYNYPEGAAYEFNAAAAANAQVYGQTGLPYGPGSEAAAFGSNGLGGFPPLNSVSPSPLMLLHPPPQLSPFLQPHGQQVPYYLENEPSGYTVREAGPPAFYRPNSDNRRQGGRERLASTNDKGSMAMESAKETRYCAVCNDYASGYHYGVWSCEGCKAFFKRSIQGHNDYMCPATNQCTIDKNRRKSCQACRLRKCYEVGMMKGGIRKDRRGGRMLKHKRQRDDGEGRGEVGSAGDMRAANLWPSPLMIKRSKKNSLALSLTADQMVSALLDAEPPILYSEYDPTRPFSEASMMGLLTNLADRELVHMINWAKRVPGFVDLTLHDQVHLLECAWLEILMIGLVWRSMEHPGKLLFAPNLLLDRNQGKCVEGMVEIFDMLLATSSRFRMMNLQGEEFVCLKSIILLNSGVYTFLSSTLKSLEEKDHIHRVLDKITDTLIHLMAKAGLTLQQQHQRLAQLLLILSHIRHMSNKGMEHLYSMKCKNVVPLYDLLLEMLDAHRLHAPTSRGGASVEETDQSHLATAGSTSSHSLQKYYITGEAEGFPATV
Summary of the method: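 HEK293 ER-alpha-UAS-bla GripTite cells, held overnight in 2% charcoal-stripped FBS, 5,000 cells/well, preincubated 4 h, then compound plus 17beta-estradiol for 18 h at 37C. Beta-lactamase read by LiveBLAzer B/G FRET substrate, 2 h at room temperature.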

[11] = qHTS assay to identify small molecule antagonists of the estrogen receptor alpha (ER-alpha) signaling pathway - cell viability counter screen (AID 743074; calls by dose curve;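 further: HEK293 cells carrying ER-alpha-UAS-bla reporter stimulated with 17beta-estradiol; nearly all actives have a fitted effect of over 45% in size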; further: potency means the concentration at half of the fitted maximal effect)
[12] = biological target: Estrogen receptor (Homo sapiens) (UniProt P03372); experiment: qHTS assay to identify small molecule agonists of the estrogen receptor alpha (ER-alpha) signaling pathway (AID 743075; calls by dose curve)
[13] = biological target: Estrogen receptor (Homo sapiens) (UniProt P03372); experiment: qHTS assay to identify small molecule agonists of the estrogen receptor alpha (ER-alpha) signaling pathway using the BG1 cell line (AID 743079); further: nearly all actives have a fitted effect of over 20% in size; further: potency means the concentration at half of the fitted maximal effect
[14] = qHTS assay to identify small molecule antagonists of the estrogen receptor alpha (ER-alpha) signaling pathway using the BG1 cell line - cell viability counter screen (AID 743081);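 further: compound given together with 17beta-estradiol as the ER stimulus; series mostly up to about 70 µM; nearly all actives have a fitted effect of over 45% in size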
Aromatase (Homo sapiens) = Aromatase (Homo sapiens) (UniProt P11511); experiment: qHTS assay to identify aromatase inhibitors (AID 743083); further: nearly all actives have a fitted effect of over 55% in size; further: potency means the concentration at half of the fitted maximal effect
Sequence of Aromatase (Homo sapiens) (P11511 whole entry, looked up): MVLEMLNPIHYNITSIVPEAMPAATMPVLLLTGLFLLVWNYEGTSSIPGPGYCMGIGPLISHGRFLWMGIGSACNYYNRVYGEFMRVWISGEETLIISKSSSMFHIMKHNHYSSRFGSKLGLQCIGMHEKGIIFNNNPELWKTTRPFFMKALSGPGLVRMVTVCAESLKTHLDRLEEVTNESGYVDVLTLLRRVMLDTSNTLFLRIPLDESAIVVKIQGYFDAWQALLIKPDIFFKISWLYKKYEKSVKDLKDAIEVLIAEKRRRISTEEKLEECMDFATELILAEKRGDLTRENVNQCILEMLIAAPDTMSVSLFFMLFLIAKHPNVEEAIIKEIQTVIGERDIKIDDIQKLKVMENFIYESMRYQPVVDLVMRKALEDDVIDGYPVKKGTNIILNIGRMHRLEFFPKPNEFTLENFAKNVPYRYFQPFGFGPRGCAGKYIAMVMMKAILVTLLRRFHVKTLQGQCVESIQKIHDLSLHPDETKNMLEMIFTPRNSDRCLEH

[15] = qHTS assay to identify small molecule antagonists of the thyroid receptor (TR) signaling pathway - cell viability counter screen (AID 743064); further: nearly all actives have a fitted effect of over 50% in size; further: potency means the concentration at half of the fitted maximal effect
Summary of the method: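 Compounds were tested on GH3.TRE-Luc cells in the presence of T3 at 1 nM final. Following 23.5 h at 37 °C, cell viability was quantified by CellTiter-Fluor.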

[16] = qHTS assay to identify small molecule antagonists of the thyroid receptor (TR) signaling pathway (AID 743065); further: nearly all actives have a fitted effect of over 55% in size; further: potency means the concentration at half of the fitted maximal effect
Summary of the method: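 GH3.TRE-Luc rat pituitary cells (two TREs driving luciferase) were dosed with compound, then stimulated with 1 nM T3 (final) for 23.5 h at 37 C. ONE-Glo luminescence was the read-out, with CellTiter-Fluor fluorescence as the cytotoxicity counter-screen.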

[17] = system: thyroid hormone receptor (rat, GH3 cells); experiment: qHTS assay to identify small molecule agonists of the thyroid receptor (TR) signaling pathway (AID 743066; calls by dose curve)
[18] = qHTS assay to identify small molecule antagonists of the estrogen receptor alpha (ER-alpha) signaling pathway using the BG1 cell line (AID 743080; calls by dose curve;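 further: BG1 cells stimulated with 17beta-estradiol alongside compound; series mostly up to about 70 µM; nearly all actives have a fitted effect of over 25% in size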)
Summary of the method: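 Quantitative HTS on the Tox21 10K library: BG1 cells with endogenous ER-alpha and ERE-luciferase reporter, 17beta-estradiol stimulation, 21.5 h compound exposure, luminescence endpoint with parallel fluorescence cytotoxicity counter-read.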

[19] = qHTS assay for identifying genotoxic compounds that show differential cytotoxicity against isogenic chicken DT40 cell lines with known DNA damage response pathways - Rev3 mutant cell line (AID 743014); further: nearly all actives have a fitted effect of over 55% in size; further: potency means the concentration at half of the fitted maximal effect

| Structure (SMILES) | Potency [1] | Potency [2] | Potency [3] | Potency [4] | Potency [5] | Potency [6] | Potency [7] | Potency [8] | Potency [9] | Potency [10] | Potency [11] | Potency [12] | Potency [13] | Potency [14] | Potency (Aromatase (Homo sapiens)) | Potency [15] | Potency [16] | Potency [17] | Potency [18] | Potency [19] |
| --- | --- | --- | --- | --- | --- | --- | --- | --- | --- | --- | --- | --- | --- | --- | --- | --- | --- | --- | --- | --- |
| O=C(O)[C@@H]1C[C@H](CP(=O)(O)O)CCN1 | inactive | inactive | inactive | inactive | inactive | inactive | inactive | inactive | inactive | inactive | inactive | inactive | inactive | inactive | inactive |  |  |  |  |  |
| OCC1(CO)COC(C(Cl)(Cl)Cl)OC1 | inactive | inactive | inactive | inactive |  |  |  | inactive |  | inactive | inactive | inactive | inactive | inactive | inactive | inactive | inactive | inactive | inactive |  |
| CCCCCN=C(N)N/N=C/c1c[nH]c2ccc(OC)cc12 | inactive | inactive |  | inactive |  |  |  | inactive |  |  | inactive |  |  | inactive | inactive |  | inactive | inactive |  | inactive |
| O=P(O)(O)CP(=O)(O)O | inactive | inactive | inactive | inactive | inactive | inactive | inactive | inactive | inactive | inactive | inactive | inactive | inactive | inactive | inactive | inactive |  | inactive | inactive |  |
| CCC(=O)OC(OP(=O)(CCCCc1ccccc1)CC(=O)N1C[C@H](C2CCCCC2)C[C@H]1C(=O)O)C(C)C (stereo partly specified) | inactive | inactive | inactive | inactive |  |  |  | inactive |  | inactive | inactive | inactive | inactive | inactive | inactive | inactive | inactive | inactive | inactive |  |
| C=CC1=C(C(=O)O)N2C(=O)[C@@H](NC(=O)/C(=N/OCC(=O)O)c3csc(N)n3)[C@H]2SC1 (stereo in doubt) | inactive | inactive | inactive | inactive |  |  |  | inactive |  | inactive | inactive | inactive | inactive | inactive | inactive | inactive | inactive | inactive |  |  |
| NC(=O)c1cc[n+](CC2=C(C(=O)O)N3C(=O)[C@@H](NC(=O)C(c4ccccc4)S(=O)(=O)[O-])[C@H]3SC2)cc1 (stereo partly specified) | inactive | inactive |  |  | inactive |  | inactive | inactive | inactive |  | inactive |  |  | inactive | inactive | inactive |  | inactive |  | inactive |
| CC(C)c1ccc2sc3ccccc3c(=O)c2c1 | inactive | 48.6 µM (active) |  |  |  |  |  | inactive |  |  | inactive | inactive | 6.11 µM (active) | inactive | inactive | inactive |  | inactive |  | 54.5 µM (active) |
| CN1[C@@H](CC(=O)c2ccccc2)CCC[C@H]1C[C@H](O)c1ccccc1 | inactive | 26.6 µM (active) |  | inactive |  |  |  |  |  | inactive | inactive | inactive | inactive |  | inactive |  |  | inactive | inactive | inactive |
| COC(=O)C[C@](O)(CCCC(C)(C)O)C(=O)O[C@@H]1C(OC)=CC23CCCN2CCc2cc4c(cc2[C@H]13)OCO4 (stereo partly specified) | 1.2 µM (active) and 1.07 µM (active) | 29.8 nM (active) and 23.7 nM (active) |  |  | 75.6 nM (active) and 67.4 nM (active) |  | inactive | 0.0531 µM (active) | 0.0211 µM (active) | 674 nM [inconclusive] (active) and 1.2 µM [inconclusive] (active) | inactive | inactive |  | inactive | 29.8 nM (active) and 23.7 nM (active) | 0.0596 µM (active) |  |  |  | 21.1 nM (active) and 26.6 nM (active) |
| c1ccc(-n2cnnn2)cc1 | inactive | inactive | inactive | inactive |  |  |  | inactive |  |  | inactive |  |  | inactive | inactive | inactive | inactive | inactive |  |  |
| Cc1c(O)c(=O)ccn1C | inactive | inactive | inactive | inactive |  |  |  | inactive |  | inactive | inactive | inactive | inactive | inactive | inactive | inactive | inactive | inactive |  |  |
| O=C1CCCCCCCCCCCCCC1 | inactive | inactive |  | inactive |  |  |  | inactive |  | inactive | inactive | inactive | inactive | inactive |  |  |  | inactive | inactive |  |
| NC(=O)CC[C@@H]1NC(=O)[C@H](Cc2ccccc2)NC(=O)[C@H](Cc2ccc(O)cc2)NC(=O)[C@@H](N)CSSC[C@@H](C(=O)N2CCC[C@H]2C(=O)N[C@@H](CCCN=C(N)N)C(=O)NCC(N)=O)NC(=O)[C@H](CC(N)=O)NC1=O | inactive | inactive | inactive | inactive |  |  |  | inactive |  |  | inactive |  |  | inactive | inactive | inactive |  | inactive |  |  |
| Cc1cc(F)ccc1-c1cc(N2CC[C@@H](O)[C@H]2CO)ncc1N(C)C(=O)C(C)(C)c1cc(C(F)(F)F)cc(C(F)(F)F)c1 | 17.1 µM (active) | 12 µM (active) |  | 30.4 µM (active) | 15.3 µM (active) |  | inactive |  | 33.8 µM (active) |  | 43 µM (active) |  |  |  | 24 µM (active) |  | 9.54 µM (active) |  |  |  |
| COc1ccc(/C=C/C(=O)Nc2ccccc2C(=O)O)cc1OC | inactive | inactive |  | inactive |  |  | inactive | inactive | inactive | inactive | inactive | inactive | inactive | inactive | inactive | inactive | 4.73 µM (active) | inactive |  |  |
| O=C1c2c(O)cccc2[C@H]([C@@H]2O[C@H](CO)[C@@H](O)[C@H](O)[C@H]2O)c2cc(CO)cc(O)c21 | inactive |  | inactive | inactive |  |  |  | inactive |  | inactive | inactive | inactive | 13.3 µM (active) and inactive | inactive | inactive | inactive | inactive | inactive | inactive | inactive |
| C=CC1=C(C(=O)O)N2C(=O)[C@@H](NC(=O)/C(=N\O)c3csc(N)n3)[C@H]2SC1 (stereo in doubt) | inactive |  | inactive | inactive | inactive | inactive | inactive | inactive | inactive | inactive | inactive | inactive | inactive | inactive | inactive |  | inactive | inactive |  | inactive |
| CNC(=O)C[C@@H](N)C(=O)N[C@@H](C(=O)N[C@@H]1C(=O)N2[C@@H]1SC(C)(C)[C@@H]2C(=O)O)c1ccc(O)cc1 | inactive | inactive | inactive | inactive |  |  |  | inactive |  | inactive | inactive | inactive | inactive | inactive | inactive | inactive |  |  | inactive |  |
| CC(C)(C)c1ccc2c(S(=O)(=O)O)c(C(C)(C)C)ccc2c1 | inactive | inactive | inactive | inactive |  |  |  | inactive |  | inactive | inactive | inactive | inactive | inactive | inactive | inactive |  | inactive | inactive |  |
| COC1=C(OC)C(=O)C(C/C=C(\C)CC/C=C(\C)CC/C=C(\C)CC/C=C(\C)CC/C=C(\C)CC/C=C(\C)CC/C=C(\C)CC/C=C(\C)CC/C=C(\C)CCC=C(C)C)=C(C)C1=O | inactive | inactive | inactive | inactive |  |  |  | inactive |  | inactive | inactive | inactive | inactive | inactive | inactive |  | inactive | inactive |  |  |
